Among the data in PubChem BioAssay are inhibition values, retold here.

Unmarked numbers belong to inactive results. Activity calls are given as the source filed them. Cut-off read from the data, not from the text of the source, unless noted: active = inhibition above about 36%; inactive = the rest.

The target of assay [1] is Nuclear receptor coactivator 3 (Homo sapiens) (UniProt Q9Y6Q9). Nature of the assay: NCOA3 GAL4-fusion reporter inhibition – cell-based, luminescence, quadruplicate, confirmation (AID 588792;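 active = mean inhibition over 43.08%, the solvent-only control mean plus 3 SD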;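 note: 0% = DMSO treated cells and 100% = gossypol at 36 µM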). The note with it: HEK293 GAL4-SRC3 luciferase reporter, at 3.6 µM, hits give high values.
In assay [2] the test system is transactivating tegument protein VP16 (Human herpesvirus 1), Gal4-VP16 luciferase reporter. Nature of the assay: repression of VP16-driven luciferase reporter – cell-based, luminescence, high throughput, counter-screen for SRC3 inhibitor project (AID 588794; in the data active = inhibition above about 30%). To be noted: mammalian cells, at 3.6 µM, hits give high values.
Assay [3] deals with Nuclear receptor coactivator 1 (Homo sapiens) (UniProt Q15788). Nature of the assay: NCOA1 GAL4-fusion reporter inhibition – cell-based, luminescence, quadruplicate, confirmation (AID 588820;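 active = mean inhibition above 46.68%, the untreated control wells mean plus 3 SD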;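 note: 0% = DMSO wells and 100% = gossypol 36 µM treated wells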). The note with it: HEK293 GAL4-SRC1 luciferase reporter, at 3.6 µM, hits give high values. On the technique in general: A reporter such as luciferase makes a cellular process visible.
Assay [4] is described as follows: repression of VP16-driven luciferase reporter – cell-based, luminescence, high throughput, counter-screen for SRC1 inhibitor project (AID 588824; in the data active = inhibition above about 25%). The note with it: cell-based VP16 transactivation luciferase luminescence; at 3.6 µM; hits give high values.
A short description of assay [5]: StAR promoter reporter inhibitors, counter-screen for LRH-1 inverse agonist project, cell-based, luminescence, high throughput (AID 651611; in the data active = inhibition above about 28%). To be noted: StAR promoter luciferase reporter counterscreen, at 3.6 µM, hits give high values.
For assay [6], the target named is Nuclear receptor subfamily 5 group A member 2 (Homo sapiens) (UniProt O00482). Nature of the assay: NR5A2 activity suppression in reporter cells – cell-based, luminescence, confirmation (AID 651613; in the data active = inhibition above about 42%;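 note: HEK293T cells co-transfected with LRH-1 and StAR promoter luciferase reporter; 0% = vehicle wells and 100% = parental cells lacking receptor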). The note with it: cell-based LRH-1 luciferase reporter, inverse agonism; at 3.6 µM; hits give high values.
The target in assay [7] is Steroidogenic factor 1 (Homo sapiens) (UniProt Q13285). Nature of the assay: inverse agonism at SF1 nuclear receptor – cell-based, luminescence, high throughput, counter-screen for LRH-1 inverse agonist project (AID 651614; in the data active = inhibition above about 44%;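 note: cells cotransfected with StAR promoter reporter and SF1 expression vector; 0% = vehicle on cells with receptor and 100% = vehicle on cells lacking receptor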). To be noted: cell-based SF1 luciferase reporter, at 3.6 µM, hits give high values. (In general: Counterscreens check selectivity or assay interference.)

A short description of assay [8]: compounds suppressing VP16-driven luciferase signal – cell-based, luminescence, high throughput, counter-screen for LRH-1 inverse agonist project (AID 651615; in the data active = inhibition above about 33%). The note with it: Gal4-VP16 luciferase reporter cells, at 3.6 µM, hits give high values.
The test system of assay [9] is transactivating tegument protein VP16 (Human herpesvirus 1). Nature of the assay: compounds suppressing VP16-driven luciferase signal – cell-based, luminescence, single concentration, counter-screen for SRC2 inhibitor project (AID 652007). The note with it: cell-based VP16 transactivation luciferase reporter, at 8.9 µM, hits give high values.
Assay [10] addresses Nuclear receptor coactivator 2 (Homo sapiens) (UniProt Q15596). Nature of the assay: inhibition of GAL4-SRC2 driven luciferase expression – cell-based, luminescence, HEK293, triplicate, confirmation (AID 652008;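 active = mean inhibition above 46.5%, the solvent-only control mean plus 3 SD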;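 note: 0% = DMSO-treated cells and 100% = Gossypol at 36 µM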). To be noted: HEK293 GAL4-SRC2 luciferase reporter, at 8.9 µM, hits give high values.

Nuclear receptor coactivator 1 (Homo sapiens), sequence (Q15788 whole entry, looked up, the tested form may be a part): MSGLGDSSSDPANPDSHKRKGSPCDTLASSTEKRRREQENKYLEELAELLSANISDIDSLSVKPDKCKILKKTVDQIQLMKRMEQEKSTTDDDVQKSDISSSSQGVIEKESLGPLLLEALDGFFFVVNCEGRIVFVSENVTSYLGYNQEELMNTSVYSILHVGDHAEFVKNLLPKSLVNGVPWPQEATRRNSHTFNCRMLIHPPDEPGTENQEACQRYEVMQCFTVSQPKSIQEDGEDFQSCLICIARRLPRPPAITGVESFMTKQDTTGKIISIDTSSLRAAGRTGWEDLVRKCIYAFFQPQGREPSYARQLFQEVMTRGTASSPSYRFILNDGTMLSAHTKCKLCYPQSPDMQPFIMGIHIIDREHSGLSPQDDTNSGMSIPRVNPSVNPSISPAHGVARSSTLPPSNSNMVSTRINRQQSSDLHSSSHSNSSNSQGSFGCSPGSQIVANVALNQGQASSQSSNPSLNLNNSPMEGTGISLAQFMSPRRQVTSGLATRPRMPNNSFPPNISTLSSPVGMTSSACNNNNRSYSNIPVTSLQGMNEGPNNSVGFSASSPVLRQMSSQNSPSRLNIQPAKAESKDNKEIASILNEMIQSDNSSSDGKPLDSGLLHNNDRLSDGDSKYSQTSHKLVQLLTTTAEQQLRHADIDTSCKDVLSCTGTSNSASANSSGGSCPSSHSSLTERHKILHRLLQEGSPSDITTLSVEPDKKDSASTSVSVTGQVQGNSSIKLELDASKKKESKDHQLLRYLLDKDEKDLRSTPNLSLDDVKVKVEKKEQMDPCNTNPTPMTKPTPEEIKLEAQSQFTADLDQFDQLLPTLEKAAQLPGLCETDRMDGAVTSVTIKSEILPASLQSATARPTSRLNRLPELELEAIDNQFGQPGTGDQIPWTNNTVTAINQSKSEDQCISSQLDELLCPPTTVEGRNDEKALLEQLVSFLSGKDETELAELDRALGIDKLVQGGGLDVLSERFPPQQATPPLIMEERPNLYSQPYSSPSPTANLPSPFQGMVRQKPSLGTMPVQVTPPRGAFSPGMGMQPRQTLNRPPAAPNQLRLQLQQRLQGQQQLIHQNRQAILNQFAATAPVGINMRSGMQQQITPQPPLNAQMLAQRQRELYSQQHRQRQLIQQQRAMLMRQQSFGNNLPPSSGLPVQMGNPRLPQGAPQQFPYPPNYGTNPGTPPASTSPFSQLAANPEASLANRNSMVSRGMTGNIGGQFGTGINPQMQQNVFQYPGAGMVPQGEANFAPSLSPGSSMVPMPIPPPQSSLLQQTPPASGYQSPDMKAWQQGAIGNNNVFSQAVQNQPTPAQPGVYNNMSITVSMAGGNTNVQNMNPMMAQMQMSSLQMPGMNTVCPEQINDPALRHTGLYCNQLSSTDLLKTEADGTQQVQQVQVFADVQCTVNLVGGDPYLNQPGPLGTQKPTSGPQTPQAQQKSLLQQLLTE
Nuclear receptor coactivator 2 (Homo sapiens), sequence (Q15596 whole entry, looked up, the tested form may be a part): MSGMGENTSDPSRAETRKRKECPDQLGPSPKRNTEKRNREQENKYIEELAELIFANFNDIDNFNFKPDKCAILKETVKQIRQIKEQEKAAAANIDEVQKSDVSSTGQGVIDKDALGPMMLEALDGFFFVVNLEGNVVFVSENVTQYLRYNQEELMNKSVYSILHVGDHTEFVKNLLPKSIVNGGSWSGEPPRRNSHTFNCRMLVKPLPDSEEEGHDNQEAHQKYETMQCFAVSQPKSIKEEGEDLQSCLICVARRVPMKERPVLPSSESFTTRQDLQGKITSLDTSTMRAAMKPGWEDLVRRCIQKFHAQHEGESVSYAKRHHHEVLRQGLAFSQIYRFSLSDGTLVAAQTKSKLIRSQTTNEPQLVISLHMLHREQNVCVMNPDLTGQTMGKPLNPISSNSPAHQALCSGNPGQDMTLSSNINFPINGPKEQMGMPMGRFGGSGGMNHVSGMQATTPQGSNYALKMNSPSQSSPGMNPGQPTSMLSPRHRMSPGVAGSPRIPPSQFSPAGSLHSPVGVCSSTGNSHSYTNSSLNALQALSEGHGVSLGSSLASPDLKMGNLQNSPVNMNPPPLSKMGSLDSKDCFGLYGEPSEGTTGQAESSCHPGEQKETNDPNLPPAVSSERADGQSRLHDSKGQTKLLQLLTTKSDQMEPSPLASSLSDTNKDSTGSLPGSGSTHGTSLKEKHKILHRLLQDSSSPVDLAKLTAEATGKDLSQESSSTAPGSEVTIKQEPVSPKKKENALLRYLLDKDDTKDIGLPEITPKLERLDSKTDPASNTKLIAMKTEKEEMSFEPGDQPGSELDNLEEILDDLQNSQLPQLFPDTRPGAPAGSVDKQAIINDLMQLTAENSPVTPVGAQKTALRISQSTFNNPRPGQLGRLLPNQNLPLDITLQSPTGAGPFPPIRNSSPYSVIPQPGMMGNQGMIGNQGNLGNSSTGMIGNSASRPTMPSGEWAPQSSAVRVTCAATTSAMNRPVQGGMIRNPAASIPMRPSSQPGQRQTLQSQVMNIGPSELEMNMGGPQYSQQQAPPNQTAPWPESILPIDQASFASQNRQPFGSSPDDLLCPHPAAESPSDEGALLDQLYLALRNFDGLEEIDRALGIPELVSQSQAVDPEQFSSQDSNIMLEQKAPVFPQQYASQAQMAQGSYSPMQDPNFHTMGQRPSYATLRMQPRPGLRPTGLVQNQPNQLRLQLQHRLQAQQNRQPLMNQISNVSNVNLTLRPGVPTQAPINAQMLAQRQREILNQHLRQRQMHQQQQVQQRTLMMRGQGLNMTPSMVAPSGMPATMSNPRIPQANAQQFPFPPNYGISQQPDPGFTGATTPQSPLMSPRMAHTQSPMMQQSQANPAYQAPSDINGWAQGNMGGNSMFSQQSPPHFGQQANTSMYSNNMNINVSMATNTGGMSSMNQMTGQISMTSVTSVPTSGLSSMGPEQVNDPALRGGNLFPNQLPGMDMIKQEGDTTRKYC
Nuclear receptor coactivator 3 (Homo sapiens), sequence (Q9Y6Q9 whole entry, looked up, the tested form may be a part): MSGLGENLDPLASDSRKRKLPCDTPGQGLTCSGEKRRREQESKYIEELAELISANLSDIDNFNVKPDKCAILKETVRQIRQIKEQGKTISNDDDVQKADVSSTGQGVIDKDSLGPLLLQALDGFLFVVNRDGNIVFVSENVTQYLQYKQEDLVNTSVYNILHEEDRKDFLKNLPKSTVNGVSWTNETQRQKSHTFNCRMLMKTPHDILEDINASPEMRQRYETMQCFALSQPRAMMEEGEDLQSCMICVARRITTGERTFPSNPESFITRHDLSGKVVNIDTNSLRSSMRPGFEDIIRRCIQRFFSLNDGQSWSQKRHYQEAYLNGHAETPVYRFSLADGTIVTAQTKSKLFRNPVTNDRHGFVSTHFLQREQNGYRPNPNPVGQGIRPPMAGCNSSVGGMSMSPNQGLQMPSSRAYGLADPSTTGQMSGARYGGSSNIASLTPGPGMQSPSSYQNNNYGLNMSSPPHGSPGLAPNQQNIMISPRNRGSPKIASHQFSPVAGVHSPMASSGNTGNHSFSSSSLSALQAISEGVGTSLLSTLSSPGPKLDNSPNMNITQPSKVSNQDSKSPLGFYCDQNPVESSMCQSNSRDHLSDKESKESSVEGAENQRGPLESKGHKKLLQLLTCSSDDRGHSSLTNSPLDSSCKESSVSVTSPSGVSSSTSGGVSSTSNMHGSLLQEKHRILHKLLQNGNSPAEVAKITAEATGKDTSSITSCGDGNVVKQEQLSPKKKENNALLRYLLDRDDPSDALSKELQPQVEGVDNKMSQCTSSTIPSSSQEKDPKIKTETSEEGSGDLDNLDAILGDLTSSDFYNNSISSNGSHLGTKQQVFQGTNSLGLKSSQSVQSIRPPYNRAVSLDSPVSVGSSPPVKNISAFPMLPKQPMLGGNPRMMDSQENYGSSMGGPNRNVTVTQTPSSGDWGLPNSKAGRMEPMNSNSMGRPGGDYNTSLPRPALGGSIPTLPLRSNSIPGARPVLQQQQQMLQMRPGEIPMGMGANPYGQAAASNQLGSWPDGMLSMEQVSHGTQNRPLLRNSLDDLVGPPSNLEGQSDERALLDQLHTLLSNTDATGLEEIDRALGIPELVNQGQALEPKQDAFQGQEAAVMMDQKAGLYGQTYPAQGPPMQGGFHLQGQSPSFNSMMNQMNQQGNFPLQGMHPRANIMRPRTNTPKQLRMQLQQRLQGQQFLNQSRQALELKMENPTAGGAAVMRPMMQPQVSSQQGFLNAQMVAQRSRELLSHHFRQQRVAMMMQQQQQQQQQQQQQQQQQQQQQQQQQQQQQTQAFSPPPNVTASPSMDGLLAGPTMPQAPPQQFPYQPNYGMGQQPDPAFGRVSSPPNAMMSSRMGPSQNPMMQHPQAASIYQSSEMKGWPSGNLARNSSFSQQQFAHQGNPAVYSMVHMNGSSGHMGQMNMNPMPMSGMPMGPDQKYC
Nuclear receptor subfamily 5 group A member 2 (Homo sapiens), sequence (O00482 whole entry, looked up): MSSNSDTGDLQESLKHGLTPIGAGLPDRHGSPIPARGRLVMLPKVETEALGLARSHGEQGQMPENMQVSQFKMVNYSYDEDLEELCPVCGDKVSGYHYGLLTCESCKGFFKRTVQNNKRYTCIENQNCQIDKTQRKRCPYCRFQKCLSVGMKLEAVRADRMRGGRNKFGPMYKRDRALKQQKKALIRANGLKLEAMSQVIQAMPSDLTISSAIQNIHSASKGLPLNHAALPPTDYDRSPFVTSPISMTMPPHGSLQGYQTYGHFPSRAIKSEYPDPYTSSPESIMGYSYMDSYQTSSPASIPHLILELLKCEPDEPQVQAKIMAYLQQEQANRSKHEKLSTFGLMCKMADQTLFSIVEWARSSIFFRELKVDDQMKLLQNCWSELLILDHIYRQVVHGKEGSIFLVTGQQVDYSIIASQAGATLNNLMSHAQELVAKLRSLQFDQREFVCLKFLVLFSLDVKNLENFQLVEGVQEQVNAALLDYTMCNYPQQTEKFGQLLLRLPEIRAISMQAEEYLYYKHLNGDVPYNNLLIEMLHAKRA

In general, inhibition refers to the drop in the measured response relative to a control, in per cent. Consider `CC(O)CC(=O)OC[C@]12CC[C@H]3[C@@](C)(CC[C@H]4C(C)(C)CCC[C@]34C)[C@@H]1CC(C1=CC(=O)OC1O)O2` (stereo not given in full), for which the inhibition in assay [1] was 30.2%; in [2], 53.4% (active); in assay [3], 31%; in [4], 43.4% (active); in [5], 51.2% (active); in assay [6], 76.6% (active). In addition, the inhibition in [7] was 80.5% (active); in assay [8], 75.2% (active); in assay [9], 50.6% (active); in assay [10] it was -41%.
As to `COc1ccc([C@@]23Oc4cc(OC)cc(OC)c4[C@]2(O)[C@H](O)[C@H](C(=O)N(C)C)[C@H]3c2ccccc2)cc1`, the inhibition is 95.7% (active) in [1]; 93.7% (active) in [2]; 85.6% (active) in [3]; 92.9% (active) in [4]; 97.6% (active) in assay [5]; 111% (active) in [6]. The inhibition in assay [7] was 99.3% (active); in assay [8] it was 98.2% (active); in assay [9], 56.2% (active); in assay [10] it was 68.6% (active).
Turning to `COc1ccc2c(c1)-c1c(ssc1=S)C(C)(C)N2`, the inhibition in assay [1] was 73.3% (active); in [2], 54.6% (active); in assay [3], 64% (active); in assay [4] it was 50.3% (active); in assay [5], 28.7% (active); in assay [6] it was 46.7% (active). The inhibition is 41.5% in assay [7], 67.9% (active) in assay [8], 6.45% in assay [9] and 49.7% (active) in assay [10].
As to `Cc1c(C)c2ccc(OCC(=O)Nc3ccccn3)c(C)c2oc1=O`, the inhibition was 78.5% (active) in assay [1]; 72.3% (active) in assay [2]; 50.1% (active) in [3]; 59.6% (active) in [4]; 67.5% (active) in [5]; 68.8% (active) in assay [6]. For the same compound, the inhibition is 76.4% (active) in assay [7], 69.7% (active) in [8], 81.3% (active) in assay [9] and 90.3% (active) in assay [10].
In the case of `COc1ccccc1C(=O)Nc1nc2ccccc2[nH]1`, the inhibition in [1] is 79.4% (active); in [2] it was 72.7% (active); in assay [3], 58.5% (active); in [4], 75.2% (active); in assay [5] it was 75.3% (active); in assay [6], 75.4% (active). The inhibition in assay [7] is 83.8% (active); in assay [8], 66.3% (active); in [9] it was 89.6% (active); in assay [10], 93.8% (active).
With `CC(C)(C)c1ccc(C(=O)Nc2ccc(CC(=O)O)cc2)o1`, the inhibition in [1] is 54.1% (active); in assay [2], 40% (active); in assay [3], 37.9%; in assay [4], 42% (active); in [5] it was 45.1% (active); in [6], 52.5% (active). For the same compound, the inhibition is 46.9% (active) in [7], 37.7% (active) in assay [8], 70.2% (active) in assay [9] and 92.1% (active) in [10].
As to `Cc1cc(C(=O)CSc2ccc(F)cc2)cc(C)c1OC(=S)N(C)C`, the inhibition in assay [1] was 41.6%; in [2], 43.6% (active); in assay [3], 2.12%; in assay [4], -8.86%; in assay [5] it was -28.6%; in assay [6], -65.3%. The inhibition in assay [7] was -23.4%; in [8], -17.3%; in [9], 22.6%; in [10], 65.7% (active).
Regarding `Cc1ccc(C(=O)Nc2sc(C)c(-c3ccccc3)c2C(N)=O)cc1[N+](=O)[O-]`, the inhibition was 64% (active) in [1]; 50% (active) in assay [2]; 29.8% in assay [3]; 22.4% in [4]; 47.7% (active) in assay [5]; -41.3% in assay [6]. The inhibition is 38.9% in assay [7], 10.9% in assay [8], 71.9% (active) in [9] and 74.1% (active) in assay [10].
In the case of `CN(C(=O)COc1ccccc1C(=O)NCCOc1ccccc1)c1ccccc1`, the inhibition in assay [1] is 20.1%; in assay [2], 32.4% (active); in assay [3], -24.3%; in [4], 32.8% (active); in assay [5] it was 63.6% (active); in assay [6], 31.8%. The inhibition in assay [7] is 54.3% (active); in assay [8], 37.1% (active); in [9], 36.4% (active); in [10] it was 47.3% (active).
Turning to `O=C(/C=C/Nc1ccccc1Br)c1ccccn1`, the inhibition in [1] was 48.5% (active); in assay [2], 32.8% (active); in assay [3] it was 10.4%; in [4], 33.1% (active); in assay [5], 58.2% (active); in assay [6] it was 42.5% (active). Moreover, the inhibition in assay [7] is 62.7% (active); in assay [8], 36.1% (active); in assay [9] it was 64.9% (active); in [10], 82.7% (active).
In the case of `COc1ccc(-c2nsc3c(N4CCCCC4C)ncnc23)cc1` (stereo not given), the inhibition was 84.2% (active) in assay [1]; 80.4% (active) in assay [2]; 70.2% (active) in [3]; 68.4% (active) in assay [4]; 80.2% (active) in [5]; 59.2% (active) in assay [6]. In addition, the inhibition was 80.9% (active) in [7], 67% (active) in assay [8], 83.1% (active) in assay [9] and 93.3% (active) in [10].
Consider `CNC1=C(N(C(C)=O)c2ccc(Br)cc2)C(=O)c2ccccc2C1=O`, for which the inhibition is 82.4% (active) in assay [1]; 84.8% (active) in assay [2]; 74.2% (active) in assay [3]; 84.8% (active) in [4]; 76.4% (active) in [5]; 97.4% (active) in assay [6]. Further, the inhibition in [7] was 90.8% (active); in assay [8] it was 89.3% (active); in assay [9] it was 18.5%; in assay [10], 48.9% (active).
As to `Cc1ccc2oc(/N=C(\N)NC(=O)C(C)(C)C)nc2c1`, the inhibition is 82.8% (active) in assay [1]; 73.6% (active) in assay [2]; 65.2% (active) in [3]; 61.1% (active) in assay [4]; 80.4% (active) in assay [5]; 51.4% (active) in assay [6]. Moreover, the inhibition is 75.4% (active) in assay [7], 61.7% (active) in assay [8], 77.6% (active) in assay [9] and 91.5% (active) in assay [10].
In the case of `COc1cc(C=CC(=O)c2cc(OC)c(OC)c(OC)c2)cc(OC)c1OC`, the inhibition is 72.3% (active) in assay [1]; 57.4% (active) in [2]; 38.1% in assay [3]; 46.4% (active) in assay [4]; 73.1% (active) in assay [5]; 67.1% (active) in assay [6]. Besides, the inhibition was 76.1% (active) in [7], 69.1% (active) in [8], 47.7% (active) in assay [9] and 73% (active) in assay [10].
With `CC[C@@]1(O)C(=O)OCc2c1cc1n(c2=O)Cc2cc3c(N)cccc3nc2-1`, the inhibition in assay [1] is 91.8% (active); in [2], 77.3% (active); in assay [3], 58.2% (active); in assay [4], 74.7% (active); in assay [5], 84.6% (active); in [6] it was 104% (active). In addition, the inhibition in assay [7] is 92% (active); in [8] it was 77.2% (active); in assay [9], 30.5%; in assay [10], 51.9% (active).
